# From ChEMBL document CHEMBL3988442, “University of Dundee, Small-Polar-MMV Screening Library” (2021)
# The campaign covered roughly 38,000 compounds. About 1,200 (3.2%) showed an effect of 50% or more. The median lay at about -58%. What follows is part of a selection rich in strong results, with near analogues and random picks from the rest.
# Tested on: Plasmodium falciparum
# Experiment: Calibr Malaria Delayed Death Assay SOP
# Assay type: functional, organism-based
# Parameters: scale not given: in the data most compounds retested in dose-response had high values
# Conditions: concentration 4.99e-06 (unit not given; other assays of the set use mol/L)
row,SMILES,Percent Effect [%]
1,CN1CCN(C2COC3(CCN(Cc4ccsc4)CC3)C2)CC1.O=C(O)C(F)(F)F.O=C(O)C(F)(F)F (stereo unspecified),-16.23
2,Cc1n[nH]cc1CNC1CCN(c2cccc(C(F)(F)F)c2)CC1,62.67
3,CCOCC(O)CN1CCN(C(=O)Cc2ccccc2Cl)CC1 (stereo unspecified),-127.6
4,CCN1CCn2c(-c3cccc(F)c3)cnc2C12CCN(C(C)=O)CC2.O=C(O)C(F)(F)F,-93.41
5,COc1ccc(-n2cccn2)c(CN2CCOCC(CN(C)C)C2)c1 (stereo unspecified),78.01
6,CCn1cc(CN2CCCC(COc3ccccc3F)C2)cn1 (stereo unspecified),72.55
7,CC(C)NC(=O)[C@H](C)NC(=O)N1CCN(c2ccc(Cl)cc2)CC1,-40.36
8,O=C(NC1CC1)C1CCCN(c2cccc(C(F)(F)F)n2)C1 (stereo unspecified),11.64
9,Cc1ccc(-c2cn[nH]c2C2CCCN(c3cc(N)ncn3)C2)cc1 (stereo unspecified),-38.82
10,c1cc(-c2cnccn2)cc(-c2ccn(CCCN3CCCCC3)n2)c1,18.71
11,Cc1cc(C[C@@H]2CCC[C@H]2NCc2c[nH]nc2-c2ccccc2)on1.O=C(O)CC(O)(CC(=O)O)C(=O)O,55.35
12,O=C(C1CCC1)N1CCCC(c2cccc(-n3ccnc3)n2)C1 (stereo unspecified),-55.02
13,c1cnc(N2CCC3(COCc4cnc(N5CCOCC5)nc43)C2)nc1 (stereo unspecified),-59.23
14,c1ccc(-c2cc(CN3C[C@H]4CC[C@H]3C4)on2)cc1,2.742
15,CC(C)n1cnnc1C1CCCN(S(=O)(=O)CC2CCCC2)C1 (stereo unspecified),-66.23
16,O=C(O)C(F)(F)F.O=C([C@@H]1C[C@@H]2CCN(C3CCOCC3)C[C@H]2O1)N1CCOCC1,-14.29
17,CCOc1ccc2[nH]c(=O)c(CN3CCCCC3C)cc2c1 (stereo unspecified),-50.88
18,NC(c1ccccc1)c1ccc(OC(F)F)cc1 (stereo unspecified),9.975
19,Cc1ccc2c(c1)C1(CC2)CCN(CC(=O)O)CC1.O=C(O)C(F)(F)F,-81.36
20,Cc1ccc(-c2ccc(=O)n(CC(=O)Nc3nccs3)n2)cc1,-17.67
21,CN1CCN(C(=O)N2CCCC(c3nccn3CC3CCC3)C2)CC1 (stereo unspecified),-95.73
22,Cc1ccc(C2(CN(C)Cc3c(C)nn(C)c3C)CCNCC2)nc1,16.34
23,CC(C)N(CC(N)=O)C(=O)c1cnc(-c2ccc3c(c2)OCO3)s1,-184.6

row,SMILES,Percent Effect [%]
1,CCCn1ncc(-c2ccnc(NC3CC(C)(C)NC(C)(C)C3)n2)c1C,66.75
2,COCCN1C[C@@H]2[C@@H](OC)CCN(Cc3ccsc3)[C@@H]2C1.O=C(O)C(F)(F)F.O=C(O)C(F)(F)F,66.72
3,Cc1cnc(NC(=O)c2ccc(-n3ncc(C#N)c3N)cc2)s1,-56.37
4,COC[C@@H]1CCC[C@]12CN(S(=O)(=O)c1cn(C)cn1)CCO2,-139.4
5,CC1c2ncc(Cn3cccn3)n2CCN1S(C)(=O)=O.O=C(O)C(F)(F)F (stereo unspecified),-110.2
6,O=C(NCC(=O)N1CCCC1Cc1cccc(F)c1)C1CCCC1 (stereo unspecified),-29.53
7,CCCN1CCN(c2ccc(-c3nc(C)no3)cn2)CC1,-136.9
8,COc1cc(NC(=O)NCC2CCCO2)cc(OC)c1 (stereo unspecified),-111.7
9,O=C(O)C(F)(F)F.O=C(O)C(F)(F)F.O=C1CO[C@@H]2CN(Cc3cccs3)C[C@H]2N1Cc1cccnc1,-34.75
10,Clc1ccc(C2(CNC3=NCCN3)CCCC2)cc1.I,83.48
11,CN1CCC(N(Cc2ccco2)S(=O)(=O)c2ccc(Cl)cc2)CC1,54.64
12,Cc1nc(CN2CCCC2Cn2ccnc2C(C)C)nc2ccccc12 (stereo unspecified),77.09
13,O=c1[nH]c(NC2CCCC2)nc2nccc(-c3ccco3)c12,71.56
14,COc1ccc(CCNC(=O)NC2CCCC2)cc1OC,-80.35
15,NC(=O)C1CCN(CCCNC(=O)Nc2nncs2)CC1,-69.85
16,CCC(C)[C@H](N)c1nnc(SCC(=O)Nc2ccc(C)cc2C)o1.Cl (stereo partly specified),-23.34
17,O=C(Cc1ccccc1Cl)NCCN1CCC(c2cccs2)CC1,62.17
18,COc1ccccc1N1CCC(NCc2c(C)noc2C)C1 (stereo unspecified),24.81
19,O=C(C1CCCN1Cc1nc(-c2ccco2)no1)N1CCSCC1 (stereo unspecified),-120.3
20,CCc1nnc(SCc2nonc2C)n1C,-83.75
21,CN(C)[C@@H]1CCN(S(=O)(=O)c2cn(C)cn2)[C@H]1Cc1cccnc1.O=C(O)C(F)(F)F.O=C(O)C(F)(F)F.O=C(O)C(F)(F)F,-62.43
22,Cc1cc(C2CCCN(CC(=O)N3CCCc4ccccc43)C2)n[nH]1 (stereo unspecified),-11.77
23,COCC(C)NCc1nc(-c2ccc(C)cc2)c(-c2ccccn2)[nH]1 (stereo unspecified),45.68

row,SMILES,Percent Effect [%]
1,Cc1ccc(CN2Cc3nccn3CC(CN(C)C)C2)s1.O=C(O)C(F)(F)F.O=C(O)C(F)(F)F (stereo unspecified),-55.03
2,CNC1CCN(C2CCN(c3ccc(-c4ccco4)cc3)CC2)CC1,85.81
3,Cc1cc(C(=O)N2CCCC2c2nnc3n2CCCCC3)on1 (stereo unspecified),-57.59
4,O=C(O)C1(O)CCN(c2ccnc3c(C(F)(F)F)cccc23)CC1,-178.3
5,COc1ccc(CN2CC(O)CN(C(=O)OCC(C)C)CC2=O)cc1 (stereo unspecified),-72.03
6,Cc1c(C)n(CC(O)CN2CCN(CCO)CC2)c2c(Cl)cccc12.Cl (stereo unspecified),88.07
7,CN(C)CCn1ccnc1C1CCCN(c2ncc(Cl)cc2F)C1 (stereo unspecified),35.69
8,CC(Nc1cnn(C)c(=O)c1Cl)c1ccc(F)c(F)c1 (stereo unspecified),-61.95
9,Cc1cc(C)n(CC(C)NCCn2nc(C)c(Cl)c2C)n1 (stereo unspecified),-54.04
10,CCC(=O)NCC(=O)NC(Cc1ccccc1)c1sccc1C (stereo unspecified),84.56
11,O[C@H]1[C@H](n2cc(-c3cccnc3)nn2)c2ccccc2C12CCNCC2,-21.88
12,COC(=O)CN1Cc2cc3c(cc2NCCC1=O)OCO3,-54.83
13,COc1ccc(CCC(C)Nc2cccc(SC)c2)cc1 (stereo unspecified),-91.4
14,CC(NCC1CCN(CCO)CC1)c1ccc(C(F)(F)F)cc1 (stereo unspecified),88.54
15,CC(Cn1cncn1)NCCN1CCc2ccccc21 (stereo unspecified),-79.84
16,Cc1nsc(N2CCCN(c3nc(C4CC4)ns3)CC2)n1,-111.5
17,O=C(O)C(F)(F)F.O=S(=O)(c1cccs1)N1Cc2nc(CN3CCCC3)oc2C1,-93.44
18,COc1ccc2c(c1)C(NCCc1ncc(C)s1)CCCO2 (stereo unspecified),-37.71
19,c1ccc(-c2cc(CN3C[C@@H]4CC[C@H](C3)N(CC3CCC3)C4)on2)cc1,88.08
20,CCOCC1CN(C(=O)c2cnccn2)Cc2cnn(CC3CC3)c21.O=C(O)C(F)(F)F (stereo unspecified),-137.9
21,CNc1cc(C)nc(-c2cc(NCCO)nc3[nH]ccc23)n1,-113.9
22,CC(=O)c1ccc(-c2cc(C(F)(F)F)cc(N(C)C)n2)cc1,-183.7
23,Cc1ccc(N(CC(=O)N2CCCCC2)C(=O)C2CCCO2)cc1 (stereo unspecified),-77.19

row,SMILES,Percent Effect [%]
1,CNC(=O)N(C)CC1(c2ccc(Br)cc2)CC1,-138.2
2,CCn1nccc1C(=O)NC(Cn1cccn1)C(C)(C)C (stereo unspecified),-34.87
3,CS(=O)(=O)N1CCCC(Cc2cncc(Br)c2)CC1 (stereo unspecified),-9.475
4,Cc1cc(NC(=O)NC(C)CN2CCN(c3ccccc3)CC2)on1 (stereo unspecified),58.09
5,Cc1n[nH]cc1C(=O)N1CCCC(c2cccc(-n3ccnc3)n2)C1 (stereo unspecified),-34.99
6,CO[C@H]1CCN(c2ncc(F)cn2)[C@@H]2CN(Cc3ccco3)C[C@H]12.O=C(O)C(F)(F)F.O=C(O)C(F)(F)F,62.54
7,OCCN1CCC(CNCc2cn(-c3ccccc3)nn2)CC1,-75.43
8,Cc1nnc(NC(=O)NCCCN2CCC(C(N)=O)CC2)s1,-23.13
9,Cn1cc(C2(C)CN(Cc3ccc(Cl)c(F)c3)CCO2)cn1 (stereo unspecified),-40.79
10,CCCc1nnc([C@H]2CCN(Cc3ncc[nH]3)C2)o1,-53.09
11,CC(C)Cc1cc(NC(=O)c2cc(Cl)c[nH]2)n(C)n1,10.73
12,c1cnc(NCc2noc3c2CN(c2cnccn2)CC3)nc1,-103.6
13,O=C(O)CC1COCCN1Cc1ccccc1-c1ccccc1 (stereo unspecified),-118
14,CC(C)c1nn(C)c(Cl)c1CNCCn1cccn1,8.083
15,CCC(c1ccccc1)N1CCN(CCO)CC1 (stereo unspecified),-35.6
16,CC(C)C(=O)N1CCN(Cc2csc(-c3ncccn3)n2)CC1,-79.45
17,CCOc1ccc(CN2CCN(C(=O)c3cc(C4CC4)[nH]n3)CC2)cc1,-17.17
18,O=C(COCCOc1ccccc1)NC1CCN(c2ncccn2)CC1,-10.36
19,Cc1ccccc1CS(=O)(=O)CC(=O)N(C)Cc1cccc(F)c1,-13.79
20,CCn1c(C2CCN(C(=O)c3cc(CC(C)C)no3)CC2)nn(C)c1=O,-42.91
21,CSCc1ccc(C(=O)N2CCN(CC(C)O)CC2)cc1 (stereo unspecified),-108.1
22,O=C(CCn1cncn1)NC1CCc2nccn2C1 (stereo unspecified),-109.9
